# The source made the active and inactive calls. How the source made its calls: active means hit-call score of the fitted dose curve at least 0.9, where 1 is the maximum; inactive means score below 0.9.
# Molecular target: human PKD2 (PRKD2) CAMK Kinase, PRKD2 (gene 25865) (UniProt Q9BZL6)
# Experiment: ERF_KP_ENZ_hPKD2: Eurofins (ERF) Enzymatic Radiometric [10 uM ATP] KinaseProfiler LeadHunter Assay for human PKD2 (PRKD2) CAMK Kinase
# Experimental: ERF_KP_ENZ_hPKD2 is a biochemical, single-readout assay that uses extracted gene-proteins in a cell-free assay. Measurements were taken 0.66 hour after chemical dosing in a 96-well plate. See PKD2 Human Protein Ser/Thr Kinase Enzymatic Radiometric Assay [10 uM ATP], KinaseProfiler.ERF_KP_ENZ_hPKD2 is an assay component calculated from the ERF_KP_ENZ_hPKD2 assay. It is designed to measure enzyme activity using a type of enzyme reporter as detected by scintillation counting with radiometry technology.Data from the assay component ERF_KP_ENZ_hPKD2 was analyzed at the assay endpoint, ERF_KP_ENZ_hPKD2, in the positive analysis fitting direction relative to DMSO as the negative control and baseline of activity. Using a type of enzyme reporter, loss-of-signal activity can be used to understand changes in enzymatic activity as they relate to gene PRKD2. To generalize the intended target to other relatable targets, this assay endpoint is annotated to the kinase intended target family, where the subfamily is serine/threonine kinase.
# PKD2 (h) is incubated with 20 mM HEPES pH 7.4, 0.03% Triton X-100, 30 uM […], 10 mM MgAcetate and [gamma-33P]-ATP (specific activity and concentration as required). The reaction is initiated by the addition of the Mg/ATP mix. After incubation for 40 minutes at room temperature, the reaction is stopped by the addition of phosphoric acid to a concentration of 0.5%. […]
# Chain of human PKD2 (PRKD2) CAMK Kinase, PRKD2 (gene 25865) (Q9BZL6 whole entry, looked up): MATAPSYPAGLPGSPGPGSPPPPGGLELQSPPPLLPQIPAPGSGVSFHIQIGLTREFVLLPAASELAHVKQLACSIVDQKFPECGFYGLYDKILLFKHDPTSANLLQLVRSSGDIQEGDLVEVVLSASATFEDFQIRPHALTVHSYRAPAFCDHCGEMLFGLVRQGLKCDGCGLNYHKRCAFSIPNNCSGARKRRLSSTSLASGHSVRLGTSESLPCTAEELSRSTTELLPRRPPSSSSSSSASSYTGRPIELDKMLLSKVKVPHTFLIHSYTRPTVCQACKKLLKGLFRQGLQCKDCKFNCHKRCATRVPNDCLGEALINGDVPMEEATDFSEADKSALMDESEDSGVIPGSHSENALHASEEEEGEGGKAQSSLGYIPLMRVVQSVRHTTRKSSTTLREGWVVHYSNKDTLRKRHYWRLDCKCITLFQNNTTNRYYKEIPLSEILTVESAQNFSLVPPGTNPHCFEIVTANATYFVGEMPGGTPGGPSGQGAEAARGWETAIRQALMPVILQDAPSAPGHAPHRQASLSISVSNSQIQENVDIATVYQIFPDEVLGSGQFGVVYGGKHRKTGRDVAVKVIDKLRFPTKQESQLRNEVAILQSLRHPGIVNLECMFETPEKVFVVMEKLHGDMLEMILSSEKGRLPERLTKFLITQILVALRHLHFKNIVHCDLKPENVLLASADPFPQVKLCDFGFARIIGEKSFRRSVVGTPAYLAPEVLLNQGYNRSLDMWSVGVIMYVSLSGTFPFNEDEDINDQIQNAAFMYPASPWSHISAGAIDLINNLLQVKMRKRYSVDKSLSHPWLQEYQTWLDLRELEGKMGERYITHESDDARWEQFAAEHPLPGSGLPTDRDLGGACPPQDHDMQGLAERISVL
row,SMILES,AC50
1,O=C(/C=C/c1ccc(O)cc1)CC(=O)/C=C/c1ccc(O)cc1,0.3 nM (active)

# — PubChem BioAssay AID2284134 (EPA ToxCast)
